# Assay results: PubChem BioAssay AID504332 (National Center for Advancing Translational Sciences (NCATS), 2011)
# Among all 350,000 compounds or so, about 31,000 (8.9%) were called active. Entries that show only a call come without a potency. Another 15% or so got no clear call; they are omitted. The call rests on the fitted dose curve; in most records, active means well fitted inhibition curve with a large enough effect; inconclusive means small, poorly fitted or top-dose-only effect; inactive means no such curve, though single readings can be large or run the other way. For the sample, actives were picked, then their nearest neighbours and some compounds at random.
# Target: Histone-lysine N-methyltransferase EHMT2 (Homo sapiens) (UniProt Q96KQ7)
# Test: qHTS Assay for Inhibitors of Histone Lysine Methyltransferase G9a; further: nearly all actives have a fitted effect of over 75% in size
# Conditions: G9a H3K9 monomethylation, AlphaScreen, 2 h; series mostly up to 59 µM
# Procedure, shortened: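 Signal arises when biotinylated H3K9 peptide, once monomethylated, bridges streptavidin donor and antibody-captured acceptor beads. Enzyme at 20 nM was preincubated 15 min with test compounds; peptide 500 nM and SAM 20 uM then reacted for 2 h.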
# Potency means the concentration at half of the fitted maximal effect.
# Chain of Histone-lysine N-methyltransferase EHMT2 (Homo sapiens) (Q96KQ7 913-1193 limits assumed): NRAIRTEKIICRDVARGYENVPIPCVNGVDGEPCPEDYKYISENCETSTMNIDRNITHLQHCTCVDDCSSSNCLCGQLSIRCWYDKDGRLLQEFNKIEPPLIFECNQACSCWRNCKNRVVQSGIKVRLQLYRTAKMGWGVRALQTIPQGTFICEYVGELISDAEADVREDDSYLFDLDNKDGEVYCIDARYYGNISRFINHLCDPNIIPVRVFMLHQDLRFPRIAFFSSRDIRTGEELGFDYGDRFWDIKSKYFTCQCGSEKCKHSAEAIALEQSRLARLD
SMILES,Potency,"activity, negative = inhibition"
O=C(Cn1c(=O)n(Cc2ccccc2)c(=O)c2sc3ccccc3c21)Nc1ccccc1F,inactive,
Cc1ccc(C(=O)c2c(NC(=O)c3ccncc3)sc3c2CCCC3)cc1,15.8 µM (active),
COc1cccc(/C=C/C(=O)OCC(=O)N2CCCc3ccccc32)c1,inactive,
CC(C)CC(N=C1NC(C)(C)Cc2ccccc21)C(=O)O (configuration not stated),inactive,
COc1ccc(C2=NS(=O)(=O)N(C)C(C(=O)N(C)Cc3ccccc3)=C2)cc1,,5.73% [at 12.7 µM] (inactive)
Cc1n[nH]c(=S)n1/N=C/c1ccc(Br)o1,3.16 µM (active),
Cc1ccc(NC(=O)Cc2ccc(NC(=O)N3CCCCc4ccccc43)cc2)cc1,inactive,
O=C(NCc1ccco1)C1(c2ccc(Cl)cc2)CCCC1,inactive,
Cc1ccc(S(=O)(=O)NCCSc2ccccc2)cc1[N+](=O)[O-],inactive,
Cc1ccc(OCC(=O)NC(C)c2ccccc2)cc1C (configuration not stated),inactive,
O=C(CCc1cn(Cc2ccc(F)cc2)c2ccccc12)NC1CCCCC1,inactive,
O=C(O)c1cc(S(=O)(=O)N(Cc2ccccc2)c2ccccc2)ccc1Cl,inactive,
Cc1ccc(S(=O)(=O)NCC(=O)Nc2ccc3c(c2)OCCO3)cc1,inactive,
Cc1cc(Cl)ccc1OCCCC(=O)Nc1cccc(-n2cnnn2)c1,inactive,
COc1cc([N+](=O)[O-])ccc1NC(=O)CN1CCCC1,inactive,
Cc1cc(C)n2nc(C(=O)OCC(=O)N(CCC#N)c3ccc(F)cc3)nc2n1,,12.1% [at 0.501 µM] (inactive)
CCN(CC(=O)Nc1ccccc1C(F)(F)F)C(=O)CSCc1c(C)noc1C,,9.18% [at 0.501 µM] (inactive)
COc1ccc(S(=O)(=O)Nc2cc(C)on2)cc1NC(C)=O,,2.19% [at 12.7 µM] (inactive)
COc1cccc(-c2nc(CS(=O)(=O)CC(=O)NCCc3ccc(OC)c(OC)c3)c(C)o2)c1,inactive,
COc1ccc(-c2nn(CC(=O)NC3CCCC3)c3c2cnc2ccc(F)cc23)cc1,inactive,
Cc1cc2oc(C(=O)N(Cc3ccc(Cl)cc3)Cc3ccco3)c(C)c2cc1Cl,inactive,
Cc1cc(NC(=O)CSC2=NS(=O)(=O)c3cc(Cl)ccc3N2)no1,inactive,
O=C1Nc2ccc(Br)cc2/C1=N/N=C/C1=C(N2CCOCC2)C(=C\c2ccccc2)/CC1,12.6 µM (active),
COc1ccc(OCC(=O)NCCc2ccc(S(N)(=O)=O)cc2)cc1,inactive,
CCOc1ccccc1NC(=O)Cn1c(=O)n(Cc2ccccc2)c(=O)c2c(C)c(C(=O)N(C)C)sc21,inactive,

SMILES,Potency,"activity, negative = inhibition"
CC1CCN(CCC(=O)Nc2ccccc2)CC1,inactive,
CCCCn1c(N)c(N(CC(C)C)C(=O)c2cnc(C)cn2)c(=O)[nH]c1=O,inactive,
COc1cccc(N2C(=O)CN(Cc3ccccc3)C2=S)c1,,23.1% [at 102 µM] (inactive)
O=C(CN1CCN(CC(=O)Nc2ccc3c(c2)OCO3)CC1)Nc1ccc(F)cc1,,-4.1% [at 2.33 µM] (inactive)
C/C(=N\NC(=S)NCc1ccccc1)C1CCCCC1,35.5 µM (active),
Cc1nn(Cc2ccccc2)c(C)c1CNC(=O)c1ccc(F)c(S(=O)(=O)N2CCOCC2)c1,,-14.2% [at 12.7 µM] (inactive)
Cc1ccc(C)n1-c1nnc(N2CCC(C(=O)NCc3ccccc3Cl)CC2)s1,inactive,
CC(=O)NN1C(=O)c2ccccc2NC1c1ccccc1 (configuration not stated),inactive,
O=C(CSc1ccccc1)Nc1cccc(S(=O)(=O)N2CCOCC2)c1,,7.75% [at 12.7 µM] (inactive)
O=C(CN1CCSCC1)N/N=C/c1ccc(F)cc1,8.91 µM (active),
CCCn1c(SCC(N)=O)nnc1C(C)C,inactive,
COc1ccccc1C(=O)N1CCN=C1SCc1cccnc1,,4.75% [at 12.7 µM] (inactive)
Cc1ccc(S(=O)(=O)C(C#N)c2nc3ccccc3nc2N2CCCC2)cc1C (configuration not stated),2.82 µM (active),
Cc1ccc2nc(N3CCN(c4cccc(Cl)c4)CC3)c3nnnn3c2c1,inactive,
O=[N+]([O-])c1cc(S(=O)(=O)N2CCCC2)ccc1NN=C1CCCC1,inactive,
S=c1[nH]c2ccccc2c2ccccc12,8.91 µM (active),
N#CC1=C(N)N(c2ccccc2)C2=C(C(=O)CCC2)C1c1ccccc1 (configuration not stated),inactive,
CCN(CC)c1ccc(NS(=O)(=O)c2cc(-c3cc(C)no3)ccc2C)c(C)c1,3.16 µM (active),
CCCCN(CCCNC(=O)c1cc(Nc2ccccc2OC)nc2ccccc12)c1ccccc1,inactive,
CCCn1c(C2CCCN2c2nc(-c3ccc(C)cc3)cs2)nc2cc(Cl)c(N3CCCCC3)cc21 (configuration not stated),inactive,
CCCCSCCCNC(=O)C1CCC(CNS(=O)(=O)c2ccc(NC(C)=O)cc2)CC1 (configuration not stated),inactive,
Cc1csc(=Nc2ccccc2)n1CCO,28.2 µM (active),
O=C(Oc1ccc(C(=S)N2CCOCC2)cc1)c1ccc(F)cc1,35.5 µM (active),
O=C(CN1C(=O)c2cccnc2Oc2ccc(Cl)cc21)NCCc1ccccc1,inactive,
Cc1nc(C)c(C(=O)Nc2ccc(C)c(F)c2)o1,,20.5% [at 12.7 µM] (inactive)

SMILES,Potency,"activity, negative = inhibition"
COc1cc(NC(=O)CSC(=S)N2CCCC2)c(OC)cc1Cl,,13.5% [at 2.33 µM] (inactive)
Fc1ccccc1N=C1Nc2cccc3cccc1c23,inactive,
Cc1ccc(CN2CCN(c3ncccn3)CC2)c(C)c1,10 µM (active),
Cn1nnc(NC(=S)NC(=O)c2ccccc2)n1,8.91 µM (active),
Cc1cc(O)c(NC(=O)c2ccc(C)c([N+](=O)[O-])c2)cc1C,inactive,
Cc1cccc(C2=N/C(=C/c3cccs3)C(=O)O2)c1,inactive,
O=S(=O)(c1ccc(Cl)cc1)c1nnn2c1nc(NC1CCCC1)c1sccc12,inactive,
COc1ccc(OC)c(NC(=O)C2CCN(S(=O)(=O)c3ccc(C)cc3)CC2)c1,inactive,
O=C(NCc1ccc(Cl)cc1)c1cc(=O)nc2sc(-c3ccccc3)nn12,inactive,
Cc1ccc(CCNC(=O)c2ccc3c(c2)nc2n3CCC(C)C2)cc1 (configuration not stated),inactive,
Cn1c(=O)c2sccc2n(Cc2ccc(Br)cc2)c1=O,,4.98% [at 2.33 µM] (inactive)
O=S(=O)(NCCc1ccccn1)c1cc(Cl)cc(Cl)c1O,,22.1% [at 2.33 µM] (inactive)
O=C(CSc1nc2ccc(Nc3nc(N4CCOCC4)nc(N4CCOCC4)n3)cc2s1)NCc1ccco1,inactive,
CSc1ccccc1-c1nnc(NC(=O)c2ccc3c(c2)OCCO3)o1,inactive,
Cn1c(=N)n(CC(O)c2ccccc2)c2ccccc21 (configuration not stated),inactive,
CCOc1ccccc1NC(=O)Cn1c(=O)n(-c2cccc(C)c2)c(=O)c2c1c1cc(OC)ccc1n2C,inactive,
Cc1ccc(CNC(=O)Cn2cnc(S(=O)(=O)N3CCCCC3)c2)o1,inactive,
O=C(NC(=S)Nc1ccc(S(=O)(=O)N2CCOCC2)cc1)c1ccccc1[N+](=O)[O-],39.8 µM (active),
Cc1cc(NS(=O)(=O)c2ccc(NC(=O)C(C)Oc3cccc(C)c3C)cc2)nc(C)n1 (configuration not stated),inactive,
Cc1ccc(NC(=O)c2csc3c2CCCC3)cc1,inactive,
COc1ccccc1NC(=O)COC(=O)c1ccccc1SCC(=O)N1CCCC1,inactive,
COc1cccc(C(=O)Nc2ccc(N3CCN(C(=O)c4ccco4)CC3)cc2)c1,inactive,
O=C(Nc1ccccc1)O/N=C1\CCCCC1c1ccc([N+](=O)[O-])cc1[N+](=O)[O-] (configuration not stated),inactive,
Cc1cccc(C(=O)N2CCc3c([nH]c4ccccc34)C2CC(C)C)n1 (configuration not stated),inactive,
COc1cccc(NC(=O)Cn2c(=O)cc(C)c3c(C)nn(-c4cccc(F)c4)c32)c1,inactive,

SMILES,Potency,"activity, negative = inhibition"
CNC(=O)NC(=O)CSc1nnc(-c2ccc(F)cc2)n1CC1CCCO1 (configuration not stated),inactive,
Cc1[nH]n(-c2cccc(Cl)c2)c(=O)c1-c1ccc(Cl)cc1,inactive,
O=C(NCc1ccccc1)[C@H]1C[C@@H]1[C@H](NP(=O)(c1ccccc1)c1ccccc1)c1ccccc1,28.2 µM (active),
O=C(Nc1cccc(Cl)c1)OCc1ccccn1,inactive,
O=C(NC1CCCCC1)N1CCc2[nH]c3ccccc3c2C1,inactive,
O=Cc1cn(Cc2ccccc2)nc1-c1cccnc1,,-15.5% [at 102 µM] (inactive)
CC1CN(c2nc(-c3ccccc3)nnc2-c2ccccc2)CC(C)O1 (configuration not stated),,8.32% [at 102 µM] (inactive)
CCOC(=O)c1sc(NC(=O)c2ccncc2)nc1C,inactive,
Cc1cccc(N2CCN(c3c(CN4CCCC4)c(=O)oc4ccccc34)CC2)c1C,inactive,
O=C(CCCN1CCc2[nH]c3ccc(F)cc3c2C1)c1ccc(F)cc1,50.1 µM (active),
CC1CCCCC1NC(=O)COC(=O)Cc1ccc(Cl)cc1 (configuration not stated),inactive,
S=c1[nH]nc(-c2cccnc2)n1/N=C/C(Cl)=C\c1ccccc1,0.891 µM (active),
COC(=O)c1c(NC(=O)c2cc(=O)c3c(C)cc(C)cc3o2)sc2c1CCCC2,inactive,
COC(=O)c1ccc(NC(=O)CCc2c(C)nc3c(c(C)nn3-c3ccc(C)cc3)c2C)cc1,inactive,
Cc1ccc(C(=O)c2c(NC(=O)c3ccccc3)sc(C)c2C)cc1,8.91 µM (active),
O=C(CCc1ccccc1)NNC(=O)c1ccc(Br)cc1,inactive,
Cc1ccn2c(Nc3ccc4c(c3)OCCO4)c(-c3ccc(C)s3)nc2c1,inactive,
Cc1ccn2c(=O)nc(SCC(=O)NCc3ccc(F)cc3)nc2c1,inactive,
CCCCCn1c(=O)[nH]c2cc(C(=O)NCCN(C)CCCC)ccc2c1=O,inactive,
COc1ccccc1CNC(=O)CCCCn1c(=O)c2ccccc2n(CC(=O)Nc2cc(Cl)ccc2C)c1=O,inactive,
COc1ccc(CN2CCN(Cc3cn(C)nc3-c3ccccc3)CC2CCO)c(C)c1C (configuration not stated),inactive,
CCc1nn(CCCC(=O)NCc2ccccc2OC)c(=O)c2cc3occc3n12,inactive,
